Results taken from PubChem BioAssay (EPA / NIEHS).
“And” between values parts separate entries of the source, which are not always exact repeats. Equal entries are not always repeated. More than one record can exist for a structure, and the calls need not agree. The source made the active and inactive calls. Rule for the calls: active = hit-call score of the fitted dose curve at least 0.9, where 1 is the maximum; inactive = score below 0.9.

test: CCTE_Shafer_MEA_dev_interburst_interval_mean: CCTE's Neural Network Formation Assay for Mean Interburst Interval, Shafer Lab (AID 2284046)
Description: CCTE_Shafer_MEA_dev assay is conducted using Axion Biosystems 48 well microelectrode array (MEA) plates and Maestro recording system. Each well of the MEA plate contains a grid of 16 microelectrodes embedded in the culture surface. Electrically active cells, such as neurons, can be cultured over the electrodes, and electrical activity in these cells can be recorded extracellularly. The spontaneous firing of neurons is captured from each electrode on a microsecond timescale providing both temporally and spatially precise data. […] The CCTE_Shafer_MEA_dev assay uses primary cultures of rat cortical neurons. Recordings are made on days post-plating 5, 7, 9 and 12. As these cultures mature over time, neural networks develop functional activity and form cohesive networks in which electrical activity can be highly coordinated. CCTE_Shafer_MEA_dev_interburst_interval_mean is 1 of 19 assay components of the CCTE_Shafer_MEA_dev assay. It measures the average time interval between consecutive single-electrode bursts (temporally-clustered groups of action potential firing) during a recording in a microelectrode array (MEA) using Axion Biosystems Maestro 768 channel amplifier with the AxIS adaptive spike detector. The mean inter-burst interval is averaged across the actively bursting electrodes to report a well-mean value. To collapse across multiple recordings made on days post-plating 5, 7, 9 and 12, the trapezoidal area-under-the-curve of the component is calculated.Data from the assay component CCTE_Shafer_MEA_dev_interburst_interval_mean was analyzed into 1 assay endpoint. This assay endpoint, CCTE_Shafer_MEA_dev_interburst_interval_mean, was analyzed in the negative analysis fitting direction relative to DMSO as the negative control and baseline of activity. Using a type of functional reporter, gain or loss-of-signal activity can be used to understand electrical activity.
On the day prior to culture, each well was coated thoroughly with 150 uL of 0.05% polyethyleneimine (PEI, Sigma Cat P3143) in 50 mM HEPES (Sigma Cat H7523) at a pH of 8. The plate was incubated at 37C for one hour. PEI was rinsed out with 500 uL of sterile water three times. Plates were stored at 4C until the day of culture. This culture was plated at a seeding density of 1.5 x 10^5 cells/well on a 48-well MEA plate, prepared as described above. Cells were administered via a 25 uL media/laminin ([…]; Sigma Cat L2020-1MG) drop directly onto the microelectrode array, as adding the cells with the laminin results in better attachment than pre-coating with laminin. After 2 hours, an additional 475 uL of cortical media was added and the cells returned to the incubator. Exposure starts at day 0 of plating and is continued over twelve days of network development until the experiment is terminated. Cells are fed with fresh medium on DIV 5 and 9, following the recordings on those days. The entire volume of media in the well is exchanged and any vehicle or compound treatment is renewed. Complete details are found in OP-NHEERL/ISTD/SBB/TJS/2015-03-r0 (available on request, email shafer.tim@epa.gov). Measurement of the electrical activity is non-invasive, and recordings can be made from the same plate over multiple different days of the culture. In cortical neurons, this allows for the measurement of extracellular action potentials over the period during which networks form in the MEA plate.

Row | SMILES | outcome | AC50
1 | CC(C)(C)c1cc(O)ccc1O | inactive | 
2 | O=C1C2(Cl)C3(Cl)C4(Cl)C(Cl)(Cl)C5(Cl)C3(Cl)C1(Cl)C5(Cl)C24Cl (configuration not stated) |  | 3.75 µM (active)
3 | CCC(=O)C(CC(C)N(C)C)(c1ccccc1)c1ccccc1 (configuration not stated) |  | 4.24 µM (active)
4 | Cn1sc(Cl)cc1=O |  | 7.54 µM (active)
5 | C=C(C)C(=O)[O][Sn]([CH2]CCC)([CH2]CCC)[CH2]CCC |  | 0.0482 µM (active)
6 | O=C(O)C(F)(F)C(F)(F)C(F)(F)C(F)(F)C(F)(F)C(F)(F)C(F)(F)C(F)(F)C(F)(F)C(F)(F)F | inactive | 
7 | O=C(O)C(F)(F)C(F)(F)C(F)(F)C(F)(F)C(F)(F)C(F)(F)F | inactive | 
8 | CC(=O)[O][Hg][c]1ccccc1 |  | 0.00958 µM (active)
9 | CCOP(=S)(OCC)Oc1nc(Cl)c(Cl)cc1Cl | inactive | 15.2 µM (active) and 15 µM (active)
10 | ClC1(Cl)C2(Cl)C3(Cl)C4(Cl)C(Cl)(Cl)C5(Cl)C3(Cl)C1(Cl)C5(Cl)C24Cl (configuration not stated) |  | 3.37 µM (active)
11 | COP(=O)(OC)O/C(=C\Cl)c1cc(Cl)c(Cl)cc1Cl | inactive | 
